In ChEMBL document CHEMBL1961873, “Compounds: GSK PKIS; Assays: Nanosyn kinase panel” (2012):

How the values were obtained:
[1] = molecular target: T1, Tyrosine-protein kinase ITK/TSK (Homo sapiens) (UniProt Q08881); conditions: at 1 µM;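 note: values are mean percent inhibition of ITK from the GSK PKIS screen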
T1 sequence (whole entry): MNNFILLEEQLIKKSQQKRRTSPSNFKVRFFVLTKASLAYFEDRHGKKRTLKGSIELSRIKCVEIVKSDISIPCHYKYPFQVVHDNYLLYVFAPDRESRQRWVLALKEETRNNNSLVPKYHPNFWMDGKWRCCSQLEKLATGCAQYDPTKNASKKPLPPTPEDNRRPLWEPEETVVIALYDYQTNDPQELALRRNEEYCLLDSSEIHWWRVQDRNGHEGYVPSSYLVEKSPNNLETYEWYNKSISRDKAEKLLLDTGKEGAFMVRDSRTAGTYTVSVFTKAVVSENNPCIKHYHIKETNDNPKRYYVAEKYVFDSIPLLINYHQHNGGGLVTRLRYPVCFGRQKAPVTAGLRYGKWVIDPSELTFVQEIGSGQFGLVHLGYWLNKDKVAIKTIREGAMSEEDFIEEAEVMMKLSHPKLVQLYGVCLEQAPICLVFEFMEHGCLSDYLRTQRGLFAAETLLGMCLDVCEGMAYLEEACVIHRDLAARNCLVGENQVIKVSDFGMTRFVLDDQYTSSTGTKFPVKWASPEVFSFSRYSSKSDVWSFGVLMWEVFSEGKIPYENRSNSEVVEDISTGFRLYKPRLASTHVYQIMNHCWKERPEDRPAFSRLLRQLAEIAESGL

[2] = molecular target: Tyrosine-protein kinase JAK1 (Homo sapiens) (UniProt P23458); conditions: at 0.1 µM
[3] = molecular target: Tyrosine-protein kinase JAK1 (Homo sapiens) (UniProt P23458); conditions: at 1 µM
[4] = molecular target: Tyrosine-protein kinase JAK2 (Homo sapiens) (UniProt O60674); conditions: at 0.1 µM
Chain of Tyrosine-protein kinase JAK2 (Homo sapiens) (O60674 whole entry): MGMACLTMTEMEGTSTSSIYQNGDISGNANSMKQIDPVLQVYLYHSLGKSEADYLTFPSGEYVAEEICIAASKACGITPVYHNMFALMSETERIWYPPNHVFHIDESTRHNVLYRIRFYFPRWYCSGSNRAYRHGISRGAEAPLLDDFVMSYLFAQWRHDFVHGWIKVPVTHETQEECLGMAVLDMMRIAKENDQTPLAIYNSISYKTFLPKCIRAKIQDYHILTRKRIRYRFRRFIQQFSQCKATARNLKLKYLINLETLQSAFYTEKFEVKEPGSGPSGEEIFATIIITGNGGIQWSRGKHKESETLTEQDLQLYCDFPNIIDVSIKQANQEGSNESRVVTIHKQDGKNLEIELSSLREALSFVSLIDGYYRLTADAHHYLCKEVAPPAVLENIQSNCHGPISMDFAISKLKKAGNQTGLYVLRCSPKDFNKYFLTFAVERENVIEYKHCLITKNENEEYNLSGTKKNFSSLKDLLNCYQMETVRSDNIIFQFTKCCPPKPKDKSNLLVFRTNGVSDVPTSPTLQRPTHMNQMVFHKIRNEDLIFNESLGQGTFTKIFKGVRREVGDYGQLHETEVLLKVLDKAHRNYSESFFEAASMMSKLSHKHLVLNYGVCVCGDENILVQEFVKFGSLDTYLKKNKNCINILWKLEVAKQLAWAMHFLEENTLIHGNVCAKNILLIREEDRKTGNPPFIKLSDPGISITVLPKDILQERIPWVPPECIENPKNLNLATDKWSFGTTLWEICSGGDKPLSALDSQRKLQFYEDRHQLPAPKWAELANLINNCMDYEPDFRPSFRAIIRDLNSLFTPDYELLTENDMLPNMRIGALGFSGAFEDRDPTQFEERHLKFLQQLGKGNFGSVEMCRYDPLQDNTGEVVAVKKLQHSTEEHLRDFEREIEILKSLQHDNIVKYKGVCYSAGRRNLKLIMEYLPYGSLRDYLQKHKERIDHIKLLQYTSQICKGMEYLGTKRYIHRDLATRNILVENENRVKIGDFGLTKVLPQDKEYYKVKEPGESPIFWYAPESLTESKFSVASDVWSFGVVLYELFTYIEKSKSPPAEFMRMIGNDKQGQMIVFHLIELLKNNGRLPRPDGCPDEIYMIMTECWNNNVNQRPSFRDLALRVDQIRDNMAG

[5] = molecular target: Tyrosine-protein kinase JAK2 (Homo sapiens) (UniProt O60674); conditions: at 1 µM
[6] = molecular target: T2, Tyrosine-protein kinase JAK3 (Homo sapiens) (UniProt P52333); conditions: at 0.1 µM
T2 sequence (whole entry): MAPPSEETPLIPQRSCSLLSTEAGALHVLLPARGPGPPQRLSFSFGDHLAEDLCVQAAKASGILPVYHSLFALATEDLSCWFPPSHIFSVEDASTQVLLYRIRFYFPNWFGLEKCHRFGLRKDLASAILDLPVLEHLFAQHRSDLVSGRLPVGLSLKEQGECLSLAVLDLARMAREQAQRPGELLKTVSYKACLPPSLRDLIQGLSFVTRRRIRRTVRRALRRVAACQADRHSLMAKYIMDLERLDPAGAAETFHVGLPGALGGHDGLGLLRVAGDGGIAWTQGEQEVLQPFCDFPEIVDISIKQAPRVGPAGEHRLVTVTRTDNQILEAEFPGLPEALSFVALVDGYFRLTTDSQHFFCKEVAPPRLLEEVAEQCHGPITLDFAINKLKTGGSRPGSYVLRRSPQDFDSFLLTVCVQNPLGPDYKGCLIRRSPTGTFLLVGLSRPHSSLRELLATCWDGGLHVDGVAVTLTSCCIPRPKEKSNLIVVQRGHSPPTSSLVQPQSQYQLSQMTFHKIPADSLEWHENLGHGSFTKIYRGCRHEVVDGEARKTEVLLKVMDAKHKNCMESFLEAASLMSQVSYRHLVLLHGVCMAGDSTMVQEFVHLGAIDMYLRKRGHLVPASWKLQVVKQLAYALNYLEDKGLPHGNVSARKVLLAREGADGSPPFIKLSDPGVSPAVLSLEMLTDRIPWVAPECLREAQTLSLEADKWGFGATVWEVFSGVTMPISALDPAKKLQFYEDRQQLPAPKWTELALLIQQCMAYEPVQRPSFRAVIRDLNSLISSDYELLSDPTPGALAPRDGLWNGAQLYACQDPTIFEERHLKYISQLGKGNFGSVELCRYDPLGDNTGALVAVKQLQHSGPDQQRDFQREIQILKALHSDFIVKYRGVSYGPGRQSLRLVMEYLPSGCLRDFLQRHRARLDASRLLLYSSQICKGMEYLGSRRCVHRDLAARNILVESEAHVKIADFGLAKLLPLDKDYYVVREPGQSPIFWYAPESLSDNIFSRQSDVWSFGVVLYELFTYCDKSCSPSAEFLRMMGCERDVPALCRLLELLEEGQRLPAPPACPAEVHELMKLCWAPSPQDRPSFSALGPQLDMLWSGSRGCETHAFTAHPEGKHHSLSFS

[7] = molecular target: T2, Tyrosine-protein kinase JAK3 (Homo sapiens); conditions: at 1 µM
[8] = molecular target: Vascular endothelial growth factor receptor 2 (Homo sapiens) (UniProt P35968); conditions: at 0.1 µM
Chain of Vascular endothelial growth factor receptor 2 (Homo sapiens) (P35968 whole entry): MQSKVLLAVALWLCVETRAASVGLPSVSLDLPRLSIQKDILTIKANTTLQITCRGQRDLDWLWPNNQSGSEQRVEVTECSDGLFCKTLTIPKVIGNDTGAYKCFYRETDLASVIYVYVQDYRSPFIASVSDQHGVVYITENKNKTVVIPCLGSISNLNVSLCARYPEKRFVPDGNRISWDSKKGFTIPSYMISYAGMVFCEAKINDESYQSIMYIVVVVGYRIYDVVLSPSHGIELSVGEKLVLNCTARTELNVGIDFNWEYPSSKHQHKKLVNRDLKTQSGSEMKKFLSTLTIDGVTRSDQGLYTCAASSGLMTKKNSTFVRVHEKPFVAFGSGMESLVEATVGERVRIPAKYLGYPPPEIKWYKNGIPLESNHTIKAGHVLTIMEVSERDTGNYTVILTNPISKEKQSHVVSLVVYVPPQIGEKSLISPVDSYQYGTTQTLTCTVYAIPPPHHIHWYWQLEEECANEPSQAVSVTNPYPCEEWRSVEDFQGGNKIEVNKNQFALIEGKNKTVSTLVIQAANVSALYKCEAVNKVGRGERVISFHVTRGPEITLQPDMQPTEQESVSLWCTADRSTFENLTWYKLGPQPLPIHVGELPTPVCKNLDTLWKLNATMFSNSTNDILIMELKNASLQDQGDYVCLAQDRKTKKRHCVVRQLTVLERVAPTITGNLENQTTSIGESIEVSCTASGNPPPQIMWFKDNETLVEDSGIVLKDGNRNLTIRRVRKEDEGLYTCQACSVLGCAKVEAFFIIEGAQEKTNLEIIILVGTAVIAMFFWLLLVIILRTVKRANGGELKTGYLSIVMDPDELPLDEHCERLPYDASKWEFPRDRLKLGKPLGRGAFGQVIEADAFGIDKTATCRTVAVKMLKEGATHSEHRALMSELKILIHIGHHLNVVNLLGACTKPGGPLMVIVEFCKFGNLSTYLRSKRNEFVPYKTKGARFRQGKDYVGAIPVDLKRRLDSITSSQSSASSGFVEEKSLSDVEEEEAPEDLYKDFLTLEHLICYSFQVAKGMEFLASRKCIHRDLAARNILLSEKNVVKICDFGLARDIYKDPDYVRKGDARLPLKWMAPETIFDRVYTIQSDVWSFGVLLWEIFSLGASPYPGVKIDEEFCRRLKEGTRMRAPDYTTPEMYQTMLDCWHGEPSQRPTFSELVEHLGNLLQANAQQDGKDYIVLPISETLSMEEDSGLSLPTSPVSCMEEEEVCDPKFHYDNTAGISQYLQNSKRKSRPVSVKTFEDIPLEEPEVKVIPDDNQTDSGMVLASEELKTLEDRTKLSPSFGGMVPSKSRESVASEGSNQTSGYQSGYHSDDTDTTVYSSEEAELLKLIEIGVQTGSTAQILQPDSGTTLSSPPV

[9] = molecular target: Vascular endothelial growth factor receptor 2 (Homo sapiens) (UniProt P35968); conditions: at 1 µM
[10] = molecular target: Mast/stem cell growth factor receptor Kit (Homo sapiens) (UniProt P10721); conditions: at 0.1 µM
Chain of Mast/stem cell growth factor receptor Kit (Homo sapiens) (P10721 whole entry): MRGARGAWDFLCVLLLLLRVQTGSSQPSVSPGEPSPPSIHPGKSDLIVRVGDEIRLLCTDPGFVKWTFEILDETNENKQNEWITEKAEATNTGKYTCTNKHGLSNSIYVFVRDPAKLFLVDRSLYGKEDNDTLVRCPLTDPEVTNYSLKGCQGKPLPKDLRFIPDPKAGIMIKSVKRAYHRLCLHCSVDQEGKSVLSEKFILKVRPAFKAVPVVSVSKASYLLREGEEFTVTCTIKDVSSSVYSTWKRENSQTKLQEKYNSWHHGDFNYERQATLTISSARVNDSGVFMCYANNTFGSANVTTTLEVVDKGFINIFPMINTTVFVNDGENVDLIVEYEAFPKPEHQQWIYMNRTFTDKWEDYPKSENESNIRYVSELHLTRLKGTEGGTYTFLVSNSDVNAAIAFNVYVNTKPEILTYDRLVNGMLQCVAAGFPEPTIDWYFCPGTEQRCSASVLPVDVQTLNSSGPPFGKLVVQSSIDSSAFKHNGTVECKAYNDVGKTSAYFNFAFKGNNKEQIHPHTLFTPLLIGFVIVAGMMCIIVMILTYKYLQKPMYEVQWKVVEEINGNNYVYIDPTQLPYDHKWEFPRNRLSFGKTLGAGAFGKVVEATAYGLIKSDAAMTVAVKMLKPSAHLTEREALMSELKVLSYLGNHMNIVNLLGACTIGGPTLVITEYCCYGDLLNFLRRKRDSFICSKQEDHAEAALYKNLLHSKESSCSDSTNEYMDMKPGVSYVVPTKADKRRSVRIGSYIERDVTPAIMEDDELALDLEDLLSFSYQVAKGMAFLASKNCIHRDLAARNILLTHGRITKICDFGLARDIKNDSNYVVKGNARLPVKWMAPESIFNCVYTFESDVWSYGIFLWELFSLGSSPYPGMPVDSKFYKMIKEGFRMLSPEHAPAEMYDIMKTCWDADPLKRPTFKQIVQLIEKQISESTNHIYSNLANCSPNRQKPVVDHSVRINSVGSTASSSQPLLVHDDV

[11] = molecular target: Mast/stem cell growth factor receptor Kit (Homo sapiens) (UniProt P10721); conditions: at 1 µM
[12] = system: Mast/stem cell growth factor receptor Kit (Homo sapiens), P10721 [D816V]; conditions: at 0.1 µM
Chain of Mast/stem cell growth factor receptor Kit (Homo sapiens), P10721 [D816V] (P10721 whole entry D816V): as the sequence (P10721 whole entry) above, with D816V counted along it

[13] = system: Mast/stem cell growth factor receptor Kit (Homo sapiens), P10721 [D816V]; conditions: at 1 µM
[14] = system: Mast/stem cell growth factor receptor Kit (Homo sapiens), P10721 [T670I]; conditions: at 0.1 µM
Chain of Mast/stem cell growth factor receptor Kit (Homo sapiens), P10721 [T670I] (P10721 whole entry T670I): as the sequence (P10721 whole entry) above, with T670I counted along it

[15] = system: Mast/stem cell growth factor receptor Kit (Homo sapiens), P10721 [T670I]; conditions: at 1 µM
[16] = system: Mast/stem cell growth factor receptor Kit (Homo sapiens), P10721 [V560G]; conditions: at 0.1 µM
Chain of Mast/stem cell growth factor receptor Kit (Homo sapiens), P10721 [V560G] (P10721 whole entry V560G): as the sequence (P10721 whole entry) above, with V560G counted along it

[17] = system: Mast/stem cell growth factor receptor Kit (Homo sapiens), P10721 [V560G]; conditions: at 1 µM
[18] = molecular target: Tyrosine-protein kinase Lck (Homo sapiens) (UniProt P06239); conditions: at 0.1 µM
Chain of Tyrosine-protein kinase Lck (Homo sapiens) (P06239 2-509 limits assumed): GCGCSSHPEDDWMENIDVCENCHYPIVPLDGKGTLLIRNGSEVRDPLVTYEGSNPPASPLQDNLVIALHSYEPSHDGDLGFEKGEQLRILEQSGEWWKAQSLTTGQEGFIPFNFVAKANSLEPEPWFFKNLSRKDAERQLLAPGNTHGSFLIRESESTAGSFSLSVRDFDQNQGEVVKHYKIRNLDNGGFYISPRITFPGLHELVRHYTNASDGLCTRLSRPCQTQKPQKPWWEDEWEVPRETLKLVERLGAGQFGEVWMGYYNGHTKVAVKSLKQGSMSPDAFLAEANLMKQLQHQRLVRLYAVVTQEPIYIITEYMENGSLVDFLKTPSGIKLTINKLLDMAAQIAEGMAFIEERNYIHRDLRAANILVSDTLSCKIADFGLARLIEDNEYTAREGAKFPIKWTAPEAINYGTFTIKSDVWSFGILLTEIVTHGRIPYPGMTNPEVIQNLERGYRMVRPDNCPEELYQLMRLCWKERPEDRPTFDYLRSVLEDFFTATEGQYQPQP

[19] = molecular target: Tyrosine-protein kinase Lck (Homo sapiens) (UniProt P06239); conditions: at 1 µM
[20] = molecular target: Leukocyte tyrosine kinase receptor (Homo sapiens) (UniProt P29376); conditions: at 0.1 µM
Chain of Leukocyte tyrosine kinase receptor (Homo sapiens) (P29376 whole entry): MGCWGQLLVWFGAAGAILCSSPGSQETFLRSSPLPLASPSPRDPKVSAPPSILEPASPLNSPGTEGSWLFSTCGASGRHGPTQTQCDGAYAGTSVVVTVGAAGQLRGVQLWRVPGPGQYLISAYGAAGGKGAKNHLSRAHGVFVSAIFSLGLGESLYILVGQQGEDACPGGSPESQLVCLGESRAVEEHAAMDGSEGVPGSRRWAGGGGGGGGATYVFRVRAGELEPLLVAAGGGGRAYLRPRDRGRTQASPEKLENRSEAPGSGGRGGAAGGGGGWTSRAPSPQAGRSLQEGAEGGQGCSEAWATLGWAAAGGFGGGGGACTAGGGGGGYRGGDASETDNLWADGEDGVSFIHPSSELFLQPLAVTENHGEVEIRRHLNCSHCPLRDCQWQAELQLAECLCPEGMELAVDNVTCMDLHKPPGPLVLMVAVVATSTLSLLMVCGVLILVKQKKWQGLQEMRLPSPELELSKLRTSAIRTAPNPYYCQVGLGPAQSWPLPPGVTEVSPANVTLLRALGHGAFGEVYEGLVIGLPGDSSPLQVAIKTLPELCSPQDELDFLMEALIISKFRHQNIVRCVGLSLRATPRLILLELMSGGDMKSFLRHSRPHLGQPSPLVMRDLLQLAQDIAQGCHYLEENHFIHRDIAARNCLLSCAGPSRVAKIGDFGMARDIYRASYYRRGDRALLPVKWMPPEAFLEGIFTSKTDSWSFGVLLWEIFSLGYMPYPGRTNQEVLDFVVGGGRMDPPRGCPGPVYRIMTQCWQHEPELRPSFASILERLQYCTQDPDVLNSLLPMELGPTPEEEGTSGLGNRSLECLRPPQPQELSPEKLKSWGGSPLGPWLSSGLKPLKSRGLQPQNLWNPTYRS

Compound | inhibition [1] [%] | inhibition [2] [%] | inhibition [3] [%] | inhibition [4] [%] | inhibition [5] [%] | inhibition [6] [%] | inhibition [7] [%] | inhibition [8] [%] | inhibition [9] [%] | inhibition [10] [%] | inhibition [11] [%] | inhibition [12] [%] | inhibition [13] [%] | inhibition [14] [%] | inhibition [15] [%] | inhibition [16] [%] | inhibition [17] [%] | inhibition [18] [%] | inhibition [19] [%] | inhibition [20] [%]
COc1cc(N2CCN(C(C)C)CC2)ccc1Nc1nc(Nc2ccc(F)cc2C(=O)NC[C@@H](O)CO)c2cc[nH]c2n1 | -1.4 | 3.78 | 12.3 | 0.29 | 1.56 | -5.03 | -8.11 | 5.49 | 8.49 | 4.46 | 6.9 | 4.14 | 7.71 | 3.52 | 4.77 | -2.07 | -1.61 | -1.06 | -2.81 | 55.2
NC(=O)c1ccc(Oc2nccc(-c3c(-c4ccc(F)cc4)ncn3C3CCNCC3)n2)cc1 | 2.32 | 3.88 | 0.7 | 2.78 | 3.18 | -0.36 | -0.92 | 4.96 | 9.7 | 7.24 | 6.05 | 4.42 | 4.25 | 1.23 | 1.77 | -1.86 | 0.03 | 5.07 | 4.88 | 4.02
COC(=O)Nc1nc2ccc(Sc3ccc(NC(=O)Nc4cc(C(F)(F)F)ccc4F)cc3)cc2[nH]1 | 0.87 | 0.69 | -4.92 | 32.5 | 2.1 | -1.15 | 2.49 | – | – | 1.63 | 43.9 | -2.14 | 5.31 | -0.05 | 30 | 2.79 | 27.3 | 5.45 | 34.7 | -0.1
Nc1nccc(-c2c(-c3ccc(F)cc3)ncn2C2CCC(O)CC2)n1 (stereo unspecified) | 0.63 | -6.08 | -2.41 | -0.54 | -0.27 | 1.29 | 2.69 | 2.29 | 17.2 | -1.79 | 17.1 | -2.57 | 1.44 | -0.22 | -0.69 | 1.44 | 5.14 | 3.6 | 29.2 | -1.37
CN(C)c1ccc2c(c1)/C(=C/Nc1ccc(S(N)(=O)=O)cc1)C(=O)N2 | 3.68 | 0.51 | 14.2 | 0.74 | 2.09 | -0.16 | 20.4 | 14.6 | 53.6 | 4.04 | 28.4 | 1.55 | 3.22 | 3.39 | 10 | -1.48 | -1.72 | 2.35 | 12.7 | 0.81
O=C(Nc1ccc(Oc2ccc3[nH]c(NC(=O)c4ccccc4)nc3c2)cc1)Nc1cc(C(F)(F)F)ccc1F | 2.09 | 1.88 | 7.18 | 1.51 | 4.06 | -0.16 | 9.29 | – | – | 10.4 | 85.1 | 1.52 | 4.26 | 5.51 | 52.1 | 10.4 | 67 | 2.25 | 14.4 | 1.84
COc1ccc2cc(-c3c(-c4ccncc4)nc(-c4ccc(S(C)(=O)=O)cc4C)n3C)ccc2c1 | 1.36 | 5.05 | 11.1 | 1.62 | 1.45 | -0.96 | -0.93 | 10.7 | 47.8 | 5.09 | 4.85 | 1.65 | 4.38 | 2.6 | 4.5 | 1.82 | -0.08 | 1.82 | 8.97 | 3.22
